Results reported in the supplement of paper PMC10037445.
Over roughly 2,900 compounds, “NF-kB SEAP reporter activity, fold change vs agonist alone” has its median near 0.99; the highest 2% begin near 2.6. The full list was thinned out, with the highest values kept by preference.

Experiments:
RAW-Dual [1] = assay: NF-kB SEAP reporter activity, fold change vs agonist alone; higher = enhanced NF-kB activity
How it was run: (§1)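 After 50 nL of library stock was delivered by pin tool to RAW-Dual macrophages (50,000 cells/well, DMEM, 384-well plates), a PRR agonist was added 1 h later and the plates were kept at 37 °C, 5% CO2. Twenty hours later, IRF was read from supernatant by QuantiLuc luminescence and NF-κB by QuantiBlue absorbance at 620 nm. Reporter activity is stated as fold change over agonist-alone wells. Wells with IncuCyte confluency under 70% of agonist controls in both mask sets were counted as cytotoxic.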

RAW-Dual [2] = assay: NF-kB SEAP reporter activity, fold change vs agonist alone; cytotoxicity flag (confluency mask): cytotoxic (confluency <70% of control); library stock concentration (final ~1000-fold dilution): 10 mM; higher = enhanced NF-kB activity
How it was run: as §1

RAW-Dual [3] = assay: NF-kB SEAP reporter activity, fold change vs agonist alone; cytotoxicity flag (confluency mask): not cytotoxic; library stock concentration (final ~1000-fold dilution): 10 mM; higher = enhanced NF-kB activity
How it was run: as §1

RAW-Dual [4] = assay: NF-kB SEAP reporter activity, fold change vs agonist alone; cytotoxicity flag (confluency mask): not cytotoxic; library stock concentration (final ~1000-fold dilution): .1 mM; higher = enhanced NF-kB activity
How it was run: as §1

[5] = library stock concentration (final ~1000-fold dilution): 10 mM, cytotoxicity flag (confluency mask): cytotoxic (confluency <70% of control), agonist: Imiquimod (TLR7) […]
[6] = library stock concentration (final ~1000-fold dilution): 10 mM, cytotoxicity flag (confluency mask): cytotoxic (confluency <70% of control), agonist: MPLA (TLR4) […]
[7] = agonist: ODN 1826 (TLR9) 0.5 ug/mL
[8] = agonist: Pam2CSK4 (TLR2/6) 0.1 ug/mL
[9] = agonist: Pam3CSK4 (TLR2/1) 0.1 ug/mL
[10] = library stock concentration (final ~1000-fold dilution): 10 mM, cytotoxicity flag (confluency mask): not cytotoxic, agonist: Imiquimod (TLR7) […]
[11] = library stock concentration (final ~1000-fold dilution): 10 mM, cytotoxicity flag (confluency mask): not cytotoxic, agonist: MPLA (TLR4) […]

O=C(CBr)N1CC([N+](=O)[O-])([N+](=O)[O-])C1
NF-kB SEAP reporter activity (RAW-Dual [1]; [5]): 0.542 | NF-kB SEAP reporter activity (RAW-Dual [1]; [6]): 0.295 | NF-kB SEAP reporter activity (RAW-Dual [2]; agonist: LPS (TLR4) 0.1 ug/mL): 0.335 | NF-kB SEAP reporter activity (RAW-Dual [2]; [7]): 0.252 | NF-kB SEAP reporter activity (RAW-Dual [2]; [8]): 0.0912 | NF-kB SEAP reporter activity (RAW-Dual [2]; [9]): 0.189

Cc1c(C(C)C2NCC(C)CC2O)ccc2c1CC1C2CC=C2CC(O)CCC21C (stereo not drawn)
NF-kB SEAP reporter activity (RAW-Dual [1]; [10]): 0.945 | NF-kB SEAP reporter activity (RAW-Dual [1]; [11]): 1.15 | NF-kB SEAP reporter activity (RAW-Dual [3]; agonist: LPS (TLR4) 0.1 ug/mL): 1.1 | NF-kB SEAP reporter activity (RAW-Dual [3]; [7]): 1.02 | NF-kB SEAP reporter activity (RAW-Dual [3]; [8]): 0.866 | NF-kB SEAP reporter activity (RAW-Dual [3]; [9]): 1.03

O.O=C1C=CCC2C3CCCN4CCCC(CN12)C34 (stereo not drawn)
NF-kB SEAP reporter activity (RAW-Dual [1]; [10]): 0.531 | NF-kB SEAP reporter activity (RAW-Dual [1]; [11]): 0.792 | NF-kB SEAP reporter activity (RAW-Dual [3]; agonist: LPS (TLR4) 0.1 ug/mL): 1.41 | NF-kB SEAP reporter activity (RAW-Dual [3]; [7]): 0.558 | NF-kB SEAP reporter activity (RAW-Dual [3]; [8]): 0.957 | NF-kB SEAP reporter activity (RAW-Dual [3]; [9]): 1.11

CC1=CC2Cc3[nH]c(=O)ccc3C3(C1)NCCCC23 (stereo not drawn)
NF-kB SEAP reporter activity (RAW-Dual [1]; [10]): 0.933 | NF-kB SEAP reporter activity (RAW-Dual [1]; [11]): 1.03 | NF-kB SEAP reporter activity (RAW-Dual [3]; agonist: LPS (TLR4) 0.1 ug/mL): 1.12 | NF-kB SEAP reporter activity (RAW-Dual [3]; [7]): 0.952 | NF-kB SEAP reporter activity (RAW-Dual [3]; [8]): 1.11 | NF-kB SEAP reporter activity (RAW-Dual [3]; [9]): 1.22

COc1ccc(CC2NCC(O)C2OC(C)=O)cc1 (stereo not drawn)
NF-kB SEAP reporter activity (RAW-Dual [1]; [5]): 0.133 | NF-kB SEAP reporter activity (RAW-Dual [1]; [6]): 0.231 | NF-kB SEAP reporter activity (RAW-Dual [2]; agonist: LPS (TLR4) 0.1 ug/mL): 0.216 | NF-kB SEAP reporter activity (RAW-Dual [2]; [7]): 0.171 | NF-kB SEAP reporter activity (RAW-Dual [2]; [8]): 0.0635 | NF-kB SEAP reporter activity (RAW-Dual [2]; [9]): 0.145

Cc1sc2c(c1C)C(c1ccc(Cl)cc1)=NC(CC(=O)Nc1ccc(O)cc1)c1nnc(C)n1-2 (stereo not drawn)
NF-kB SEAP reporter activity (RAW-Dual [1]; [10]): 1.49 | NF-kB SEAP reporter activity (RAW-Dual [1]; [11]): 2.56 | NF-kB SEAP reporter activity (RAW-Dual [3]; agonist: LPS (TLR4) 0.1 ug/mL): 3.19 | NF-kB SEAP reporter activity (RAW-Dual [3]; [7]): 2.24 | NF-kB SEAP reporter activity (RAW-Dual [3]; [8]): 0.856 | NF-kB SEAP reporter activity (RAW-Dual [3]; [9]): 1.74

CCNC(=O)CC1N=C(c2ccc(Cl)cc2)c2cc(OC)ccc2-n2c(C)nnc21 (stereo not drawn)
NF-kB SEAP reporter activity (RAW-Dual [1]; [10]): 1.41 | NF-kB SEAP reporter activity (RAW-Dual [1]; [11]): 2.47 | NF-kB SEAP reporter activity (RAW-Dual [3]; agonist: LPS (TLR4) 0.1 ug/mL): 2.57 | NF-kB SEAP reporter activity (RAW-Dual [3]; [7]): 1.9 | NF-kB SEAP reporter activity (RAW-Dual [3]; [8]): 0.886 | NF-kB SEAP reporter activity (RAW-Dual [3]; [9]): 1.43

Cc1sc2c(c1C)C(c1ccc(Cl)cc1)=NC(CC(=O)OC(C)(C)C)c1nnc(C)n1-2 (stereo not drawn)
NF-kB SEAP reporter activity (RAW-Dual [1]; [5]): 2.49 | NF-kB SEAP reporter activity (RAW-Dual [1]; [6]): 2.26 | NF-kB SEAP reporter activity (RAW-Dual [2]; agonist: LPS (TLR4) 0.1 ug/mL): 2.05 | NF-kB SEAP reporter activity (RAW-Dual [2]; [7]): 1.9 | NF-kB SEAP reporter activity (RAW-Dual [2]; [8]): 0.784 | NF-kB SEAP reporter activity (RAW-Dual [2]; [9]): 1.19

Cc1sc2c(c1C)C(c1ccc(Cl)cc1)=NC(CC(N)=O)c1nnc(C)n1-2 (stereo not drawn)
NF-kB SEAP reporter activity (RAW-Dual [1]; [10]): 1.43 | NF-kB SEAP reporter activity (RAW-Dual [1]; [11]): 2.38 | NF-kB SEAP reporter activity (RAW-Dual [3]; agonist: LPS (TLR4) 0.1 ug/mL): 2.51 | NF-kB SEAP reporter activity (RAW-Dual [3]; [7]): 1.97 | NF-kB SEAP reporter activity (RAW-Dual [3]; [8]): 0.734 | NF-kB SEAP reporter activity (RAW-Dual [3]; [9]): 1.69

COc1ccc2c(c[n+](C)c3c4cc5c(cc4ccc23)OCO5)c1OC.Cl
NF-kB SEAP reporter activity (RAW-Dual [1]; [10]): 0.228 | NF-kB SEAP reporter activity (RAW-Dual [1]; [11]): 0.224 | NF-kB SEAP reporter activity (RAW-Dual [3]; agonist: LPS (TLR4) 0.1 ug/mL): 0.278 | NF-kB SEAP reporter activity (RAW-Dual [3]; [7]): 0.195 | NF-kB SEAP reporter activity (RAW-Dual [3]; [8]): 0.15 | NF-kB SEAP reporter activity (RAW-Dual [3]; [9]): 0.163

O=c1[nH]c2ccccc2n1C1CCN(Cc2ccc(-c3nc4cc5nc[nH]c5cc4nc3-c3ccccc3)cc2)CC1
NF-kB SEAP reporter activity (RAW-Dual [1]; [10]): 0.45 | NF-kB SEAP reporter activity (RAW-Dual [1]; [11]): 1.05 | NF-kB SEAP reporter activity (RAW-Dual [3]; agonist: LPS (TLR4) 0.1 ug/mL): 1.2 | NF-kB SEAP reporter activity (RAW-Dual [3]; [7]): 0.187 | NF-kB SEAP reporter activity (RAW-Dual [3]; [8]): 0.317 | NF-kB SEAP reporter activity (RAW-Dual [3]; [9]): 0.427

Br.COc1ccc2c(c1)C13CCCCC1C(C2)N(C)CC3.O (stereo not drawn)
NF-kB SEAP reporter activity (RAW-Dual [1]; [11]): 0.902 | NF-kB SEAP reporter activity (RAW-Dual [3]; agonist: LPS (TLR4) 0.1 ug/mL): 0.802 | NF-kB SEAP reporter activity (RAW-Dual [3]; [7]): 0.615 | NF-kB SEAP reporter activity (RAW-Dual [3]; [8]): 0.806 | NF-kB SEAP reporter activity (RAW-Dual [3]; [9]): 0.824

Br.CN1C2CC(OC(=O)C(CO)c3ccccc3)CC1C1OC12.O.O.O (stereo not drawn)
NF-kB SEAP reporter activity (RAW-Dual [1]; [10]): 0.88 | NF-kB SEAP reporter activity (RAW-Dual [1]; [11]): 1.09 | NF-kB SEAP reporter activity (RAW-Dual [3]; agonist: LPS (TLR4) 0.1 ug/mL): 0.989 | NF-kB SEAP reporter activity (RAW-Dual [3]; [7]): 0.789 | NF-kB SEAP reporter activity (RAW-Dual [3]; [8]): 1.04 | NF-kB SEAP reporter activity (RAW-Dual [3]; [9]): 1.12

Cc1cccc(-c2ccnc3c(C(N)=O)cnn23)c1
NF-kB SEAP reporter activity (RAW-Dual [1]; library stock concentration (final ~1000-fold dilution): .1 mM, cytotoxicity flag (confluency mask): not cytotoxic, agonist: Imiquimod (TLR7) […]): 0.791 | NF-kB SEAP reporter activity (RAW-Dual [1]; library stock concentration (final ~1000-fold dilution): .1 mM, cytotoxicity flag (confluency mask): not cytotoxic, agonist: MPLA (TLR4) […]): 1.15 | NF-kB SEAP reporter activity (RAW-Dual [4]; agonist: LPS (TLR4) 0.1 ug/mL): 1.21 | NF-kB SEAP reporter activity (RAW-Dual [4]; [7]): 1.28 | NF-kB SEAP reporter activity (RAW-Dual [4]; [8]): 1.25 | NF-kB SEAP reporter activity (RAW-Dual [4]; [9]): 1.13
